Assay outcomes as filed in PubChem BioAssay.
Pf growth 96h – Primary qHTS for delayed death inhibitors of the malarial parasite plastid, 96 hour incubation | P. falciparum luciferase reporter growth, 96 h | Potency, µM (highest dose often 28.7 µM), inactives show at the top dose activity change, negative = inhibition, usual class: inhibitors | hit rate 6.9% among 320,000 | AID 504834, 2011; also: potency is read from the fitted curve at half-maximal effect; % is scaled to controls: 0 for no effect and ±100 for the full control effect
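Erythrocytes infected with luciferase-expressing P. falciparum were dispensed at 2% hematocrit and 0.05% parasitemia (final), then incubated with compounds 96 hours at 37 C in 5% CO2. Luminescence after detection reagent addition reported growth.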
Pf growth 48h – Primary qHTS for delayed death inhibitors of the malarial parasite plastid, 48 hour incubation. P. falciparum luciferase growth in erythrocytes, 48 h. Potency, µM (top dose mostly 28.7 µM), without a hit: top-dose activity change, negative = inhibition, actives largely listed as inhibitors. hit rate 5.9% among 310,000. AID 504832, 2011; also: potency is read from the fitted curve at half-maximal effect; % is scaled to controls: 0 for no effect and ±100 for the full control effect
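Firefly luciferase activity from engineered P. falciparum reports growth; inhibitors lower the luminescent signal. Cultures contained 2% hematocrit erythrocytes at 0.1% final parasitemia.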
NS1 inh – qHTS Assay for Inhibitors of Influenza NS1 Protein Function. AID 2326, 2010. Potency, µM (titrated, usually from 46.1 µM), for the others: top-dose activity, positive = more growth. hit rate 0.4% among 270,000; calls by dose curve; also: potency is read from the fitted curve at half-maximal effect; actives are rising curves; nearly all actives have a fitted effect of over 50% in size
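In this qHTS, NS1 from influenza A is expressed in budding yeast, where it slows growth. Cells are switched from glucose to 2% galactose medium (pH 6.0, -URA), treated with compound, and growth recovery is read at OD600.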
CHX counter – Cycloheximide Counterscreen for Small Molecule Inhibitors of Shiga Toxin; cell reporter, cycloheximide protein synthesis inhibition counterscreen; max response, %; hit rate 12% among 300,000; AID 2314, 2010; in the data active = max response mostly above about 13%, no sharp cut-off; inactive = mostly below about 14%; also: read at 38.3 µM for the half of the compounds with a filed dose; 0% is about no effect
SARS PLpro yeast – qHTS of Yeast-based Assay for SARS-CoV PLP; S. cerevisiae expressing SARS-CoV PLpro, growth rescue; Potency, µM (top dose mostly 32.9 µM), for inactives: at the highest dose activity, positive = growth rescue, actives largely listed as activators; hit rate 0.19% among 330,000; AID 485353, 2010; calls by dose curve; also: potency is read from the fitted curve at half-maximal effect; 0% is about no effect; nearly all actives have a fitted effect of over 55% in size
Shiga toxin inh – A qHTS for Small Molecule Inhibitors of Shiga Toxin; Vero cells, Shiga toxin protein synthesis inhibition reporter; inhibition, % at 38.7 µM; hit rate 9.2% among 290,000; AID 2315, 2010; in the data active = inhibition mostly above about 28%, no sharp cut-off; inactive = mostly below about 43%; also: 0% is about no effect
Starred values were filed as active, the others as inactive; i = inactive; ? = inconclusive; · = no result shown. In the library only some 21% were active in any assay of this set; here they are far more common. Unless noted, calls follow the shape of the dose curve; as a rule, active = well fitted inhibition curve with a large enough effect; inconclusive = small, poorly fitted or top-dose-only effect, or another doubt; inactive = no such curve, though single readings can be large or run the other way.

SMILES	Pf growth 96h	Pf growth 48h	NS1 inh	CHX counter	SARS PLpro yeast	Shiga toxin inh
Cc1cccc(C=Nc2ccc3c4c(cccc24)CC3)c1O	23%	10%	28%	-1	?	-4
COc1ccc(C2(C)NC(=O)N(CC(=O)NC3CCCC3)C2=O)cc1OC (centres undefined)	?	-20%	·	·	4%	·
CCOC(=O)N1CCN(Cc2nc(-c3cccc(C)c3)no2)CC1	6%	·	-2%	12	6%	14
COc1cc(OC)c(C(=O)OCC(=O)NC23CC4CC(CC(C4)C2)C3)cc1OC	·	·	·	·	2%	·
Cc1ccc(NC(=O)CN2CCN(C(=O)C3CCCO3)CC2)c(C)c1 (centres undefined)	?	?	4%	0	-1%	-3
COC(=O)c1cc(Br)ccc1NC(=O)CCNC(=O)c1ccco1	12%	14%	-10%	-2	-4%	-3
COC(=O)c1oc2ccc(Cl)cc2c1N	?	61%	-15%	22*	-8%	99*
CCOc1ccc2nc(NC3=NC(c4ccc(OC)cc4)CC(=O)N3)nc(C)c2c1 (centres undefined)	10µM*	?	?	-1	5%	-16
CN(CC(=O)Nn1cnnc1)S(=O)(=O)c1ccccc1	·	-16%	3%	-2	1%	13
CCOC(=O)N1CCN(c2c(NCc3cccs3)c(=O)c2=O)CC1	12µM*	·	-4%	-3	0%	-40
c1ccc(CNc2nc(-c3cccnc3)nc3ccccc23)cc1	8.3µM*	9.3µM*	-40%	-2	-5%	-6
COc1ccc(OCCNS(=O)(=O)c2ccccc2)cc1	69%	0%	-3%	1	3%	-17
COc1ccc(N2CC(C(=O)N3CCN(c4ccccc4F)CC3)CC2=O)cc1 (centres undefined)	27%	9%	-12%	-3	-1%	-3
CC(NCc1ccc(-c2ccccc2)cc1)C(O)c1ccccc1 (centres undefined)	2.3µM*	2.9µM*	-16%	-8	-32%	-18
COc1ccccc1C(=O)NNC(=O)c1cccc(Cl)c1	-36%	96%	4%	28*	2%	46
O=C(N=Nc1c(O)[nH]c2ccccc12)c1ccc(CN2CCOCC2)cc1	46%	-1%	·	6	0%	9
C1=CC2CC1CC2CNCc1ccco1 (centres undefined)	-19%	14%	-4%	-2	1%	-10
Cc1cc(C)n(-c2ccc(C(=O)Nc3cccnc3Cl)cc2)n1	21%	-1%	-5%	5	1%	13
CCN(CC)C(=O)CSc1nnc(-c2ccco2)o1	218%	133%	6%	23*	31%	47*
O=C(NNC(=S)Nc1ccccc1C(F)(F)F)c1ccc(Br)o1	82%	44%	1%	30*	-2%	101*
Cc1cc(C)c2[nH]c(C(=O)Nc3ccc4c(c3)OCO4)cc2c1	6%	-10%	7%	16*	-5%	46
CN(C)c1cccc(C(=O)NNC(=S)NC2CCCC2)c1	-22%	106%	-8%	18*	0%	34
CN1CCCC(OC(=O)c2ccc3c(c2)OCCO3)C1 (centres undefined)	·	45%	-6%	13*	-2%	21
CCOc1ccc(S(=O)(=O)Nc2ccccc2C(=O)N(C)C2CCN(C)CC2)cc1	?	?	·	·	1%	·
COc1ccccc1NC(=S)NNC(=O)c1ccccc1Br	45%	114%	-16%	27*	11%	88*
SMILES	Pf growth 96h	Pf growth 48h	NS1 inh	CHX counter	SARS PLpro yeast	Shiga toxin inh
O=C(Nc1ccc2c(c1)OCO2)Nc1ccc(Cl)cc1Cl	109%	·	-2%	28*	1%	64*
O=C(CSc1nc2ccccc2c(=O)[nH]1)Nc1ccc(S(=O)(=O)N2CCCC2)cc1	2.3µM*	-16%	-8%	-5	-3%	8
COc1ccccc1NC(=O)Cc1c(F)cccc1Cl	?	?	1%	-7	24%	-11
COc1ccccc1NC(=S)NNC(=O)c1c(Cl)c(C)nn1C	?	47%	-26%	10	-3%	43*
COc1ccc(C(=O)NNC(=O)Cc2coc3cc(OC)ccc23)cc1	·	·	·	·	1%	·
CC(=O)n1c2ccccc2c2c1c1ccccc1n2C	-5%	55%	-54%	5	2%	17
CCOc1ccc(CCNC(=O)c2ccc3nc(N4CCOCC4)sc3c2)cc1OCC	-22%	?	3%	1	-2%	-13
CCC1CCCCN1C(=O)N[C@@H](Cc1ccccc1)C(=O)O (some centres undefined)	28%	14%	?	-5	5%	-3
CC1Cc2ccccc2N1CC(=O)Nc1ccc(S(=O)(=O)N(C)C)cc1 (centres undefined)	?	?	6%	-1	-2%	-6
CCCCN(CCCC)C(=O)c1nsnc1-c1ccccc1O	·	-2%	-56%	-4	-4%	19
COc1ccc(C(=O)Cn2nc(CNc3ccc(Br)cc3)[n+]3c2CCCCC3)cc1	1.9µM*	1µM*	·	-3	0%	-8
CC(=O)c1ccc(N2C(=O)NC3(CCCCC3)C2=O)cc1	107%	27%	-28%	14*	4%	74*
CSc1nsc(SCC(=O)Nc2ccccc2F)n1	42%	27%	-1%	31*	-1%	58*
O=C(Nc1ccc(C(=O)N2CCOCC2)cc1)Nc1ccc(Cl)cc1Cl	-1%	-22%	2%	5	-1%	-11
Cc1cc(N2CCC(C(=O)NC3CC3)CC2)nc(-c2ccccc2)n1	?	3.7µM*	-1%	-5	-7%	-3
Nc1ccc(N2CCCCC2)c2nonc12	-37%	?	1%	-2	1%	26
CCOC(=O)C1(Cc2ccccc2)CCN(Cc2ccc3cc(NC(C)=O)ccc3n2)CC1	5%	?	0%	-2	0%	-8
CC1CN(S(=O)(=O)c2cccc(C(=O)OC/C(O)=C(\C#N)c3nc4ccccc4[nH]3)c2)CC(C)O1 (centres undefined)	22%	-3%	16%	9	2%	8
N/C(=N\N=C\c1cccc([N+](=O)[O-])c1)c1nonc1N	60%	125%	0%	50*	1%	76*
COc1cccc(CNC(=O)CCC2CCCN(C(=O)c3ccc(OC)o3)C2)c1 (centres undefined)	23%	-13%	3%	22*	0%	60*
